# Data published in PubChem BioAssay AID1030 (National Center for Advancing Translational Sciences (NCATS), 2008).
# The campaign covered roughly 220,000 compounds. About 16,000 (7.3%) were called active. Another 25% or so got no clear call; they are omitted. The call rests on the fitted dose curve; in most records, active means well fitted inhibition curve with a large enough effect (not every such curve was filed as active); inconclusive means small, poorly fitted or top-dose-only effect, or another doubt; inactive means no such curve, though single readings can be large or run the other way. What follows is part of a selection rich in actives, with near analogues and random picks from the rest.
# Target: Aldehyde dehydrogenase 1A1 (Homo sapiens) (UniProt P00352)
# Sequence (P00352 whole entry, looked up): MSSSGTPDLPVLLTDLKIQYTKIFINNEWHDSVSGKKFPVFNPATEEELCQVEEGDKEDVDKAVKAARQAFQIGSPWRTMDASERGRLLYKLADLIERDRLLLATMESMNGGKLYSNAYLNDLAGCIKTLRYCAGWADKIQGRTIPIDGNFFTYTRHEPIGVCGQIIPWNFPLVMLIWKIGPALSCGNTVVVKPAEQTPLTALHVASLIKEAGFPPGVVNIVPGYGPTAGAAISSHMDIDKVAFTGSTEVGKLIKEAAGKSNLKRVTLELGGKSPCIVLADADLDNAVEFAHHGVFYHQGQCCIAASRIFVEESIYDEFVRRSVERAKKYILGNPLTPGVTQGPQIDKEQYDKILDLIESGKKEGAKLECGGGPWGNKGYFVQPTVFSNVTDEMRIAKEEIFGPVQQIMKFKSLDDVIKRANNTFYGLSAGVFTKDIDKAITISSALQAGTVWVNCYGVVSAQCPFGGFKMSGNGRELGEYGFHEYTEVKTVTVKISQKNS
# Test: qHTS Assay for Inhibitors of Aldehyde Dehydrogenase 1 (ALDH1A1);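 on activity, negative = inhibition: plate controls were no enzyme wells and a reference inhibitor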
# Settings: Purified ALDH1A1, NADH fluorescence, propionaldehyde substrate; series mostly up to 75.3 µM; activity, negative = inhibition: at the top concentration
# Potency means the concentration at half of the fitted maximal effect.
SMILES,"activity, negative = inhibition",Potency
COc1ccccc1CSc1nc2ccccc2[nH]1,4.43% (inactive),
CCOC(=O)C(=O)C1C(=O)Nc2ccccc21 (stereo not given),,14100 nM (active)
CC(C)OC(=O)CN1C(=O)C(=O)c2ccccc21,,63.1 nM (active)
COc1ccc(NC(=O)C(=O)NCC(=O)Nc2cccc(C(F)(F)F)c2)cc1,0.589% (inactive),
CC(Sc1nnnn1C)C(=O)NC(=O)NC1CCCCC1 (stereo not given),-4.37% (inactive),
CCOC(=O)C1CCCN(C(=O)c2cccc(S(=O)(=O)N3CCOCC3)c2)C1 (stereo not given),-5.73% (inactive),
Cc1cccc2c1N(CCOc1ccccc1)C(=O)C2=O,,224 nM (active)
CC(=O)Nc1ccc(C(=O)/C=C/c2ccc[nH]2)cc1,-1.58% (inactive),
CC(C)N(C(=O)Cn1cc(SCC(=O)N2CCCC2)c2ccccc21)C(C)C,4.74% (inactive),
COc1ccc(-c2[nH]ncc2CN(C)Cc2c(C)n[nH]c2C)c(OC)c1,3.76% (inactive),
COc1cc(N2C(=O)c3ccccc3C2=O)c(Cl)cc1C(=O)OCC(=O)N1CCOCC1,-4.16% (inactive),
Nc1c(C(=O)NCc2ccccc2)nnn1Cc1cccc(Cl)c1,14.8% (inactive),
C=CCn1c(COc2ccccc2F)nnc1SCC(=O)N1CC(=O)Nc2ccccc21,-4.67% (inactive),
COc1ccc(C(=O)NCC(=O)N/N=C/c2ccc([N+](=O)[O-])s2)cc1OC,-0.501% (inactive),
O=C(Nc1ccc2c(c1)C(=O)OC2)Nc1cccc2ccccc12,4.39% (inactive),
CN(CC(=O)NCCc1ccccn1)S(=O)(=O)c1ccc(Cl)cc1,-1.89% (inactive),
Cc1nc(C)c(C(=O)Nc2cccc(C)c2C)o1,,17800 nM (active)
CC1(C)NC(=O)N(CCOc2cccc(Oc3ccccc3)c2)C1=O,-11.9% (inactive),
Cc1ccc(NC(=O)C2CCCN(S(=O)(=O)c3c(C)noc3C)C2)c(C)c1 (stereo not given),8.3% (inactive),
Cc1cc(O)c(NC(=O)c2ccc(C)c([N+](=O)[O-])c2)cc1C,13.5% (inactive),
CCCCCCCCCCOC(=O)C[N+](C)(C)CC1CCCCC1O (stereo not given),4.34% (inactive),
CC(=O)NCC(=O)N(Cc1ccco1)C1(C(=O)NC2CCCC2)CCCCC1,-4.75% (inactive),
CCS(=O)(=O)c1cc([N+](=O)[O-])c(Sc2ccccc2N)s1,,3550 nM (active)
Cc1ccc(C(=O)C(=S)N2CCOCC2)cc1,,inactive

SMILES,"activity, negative = inhibition",Potency
O=[N+]([O-])c1ccc(N2CCN(c3ccc(O)cc3)CC2)c(Cl)c1,,7940 nM (active)
CC(Oc1ccc(Cl)cc1Cl)C(=O)/C=C/N(C)C (stereo not given),-4.77% (inactive),
Cc1c(NS(=O)(=O)c2ccc(NC3CCCC3)c([N+](=O)[O-])c2)c(=O)n(-c2ccccc2)n1C,8.67% (inactive),
Nc1c(C(=O)O)cnn1-c1ccccc1,-1.91% (inactive),
O=C(CSc1nnc(-c2ccncc2)n1-c1ccc(Cl)cc1)Nc1ccc(C(=O)O)cc1,6.45% (inactive),
O=[N+]([O-])c1ccccc1OCCCCN1CCCCC1,5.91% (inactive),
O=C(CCc1ccccc1)Nc1nn[nH]n1,-3.34% (inactive),
CCCN1CCN(CCCNC(=O)CN2C(=O)COc3ccccc32)CC1,-0.825% (inactive),
CCCCC(CC)CNC(=O)C(=O)C1C(=O)Nc2ccccc21 (stereo not given),,2000 nM (active)
OCCCC1CCCCN1Cc1nc(Cc2ccccc2Cl)no1 (stereo not given),4.73% (inactive),
C=CC1=C2C=C(C3CC3)N(CC(C)C)C=C2C(=O)C(C)(OC(=O)c2ccco2)C1=O (stereo not given),-1.97% [at 13.5 µM] (inactive),
CC1CN/C(=C\C(=O)c2ccc(Br)cc2)C(=O)N1 (stereo not given),13.4% (inactive),
CCN(CC)c1ccc2oc(=O)c(C)nc2c1,,1000 nM (active)
CCOC(=O)CN1C(=O)C(=O)c2cc(C)ccc21,,178 nM (active)
COc1ccccc1NC(=O)C1=C(C)Nc2nnnn2C1c1cccc(Br)c1 (stereo not given),-5.9% (inactive),
COC/C=C/C1=CC2=CC(=O)C(C)(OC(=O)CCC(=O)OC)C(=O)C2=CO1 (stereo not given),-2.86% (inactive),
C=CCC(C)(O)c1ccco1 (stereo not given),12.8% (inactive),
COc1ccc(-c2ccc(OC(=O)NC3CCS(=O)(=O)C3)cc2)cc1 (stereo not given),8.45% (inactive),
Cc1ccc(-c2cccc([C@H]3[C@@H]4C=CC[C@@H](C)[C@@H]4C(=O)N3Cc3ccccc3)c2)cc1,7.38% (inactive),
COc1ccc(CCNC(=O)C(=O)NCc2ccccc2C)cc1OC,8.53% (inactive),
COC(=O)CNC(=O)c1ccccc1F,12.2% (inactive),
CCO[C@@H]1OC(C(N)=O)=C[C@H](c2ccc(Br)cc2)[C@H]1CCCO,6.57% (inactive),
COc1ccc(N2CCN(C(=O)CSc3ncnc4c3cnn4-c3ccc(OC)cc3)CC2)cc1,5.3% (inactive),
CCOc1ccc(CCN2C(=O)c3cccnc3C2=O)cc1OCC,4.81% (inactive),

SMILES,"activity, negative = inhibition",Potency
CCC(=O)c1ccc(OCC(O)Cn2nc(C)c(C(C)=O)c2C)cc1 (stereo not given),6.23% (inactive),
Cc1nc2sc(C(=O)c3ccccc3)c(N)c2c2c1CCCC2,,3980 nM (active)
CN1CCC(OC(=O)COc2ccc(Cl)cc2Cl)CC1,4.24% (inactive),
Cc1cccc(OCC(=O)Nc2ccccc2F)c1,-11% (inactive),
Cc1nn(-c2ccccc2)c(=O)c2noc(C)c12,-1.15% (inactive),
CN(C)c1nc(N)nc(Cn2nnc(-c3ccc(C(F)(F)F)cc3)n2)n1,6.45% (inactive),
Cc1ccc(C(=O)N/C(=C/c2cccs2)C(=O)N2CCCCC2)cc1,-6.46% (inactive),
CC(=O)CCC(=O)c1ccc2ccccc2c1,-5.73% (inactive),
COC(=O)c1c(C)[nH]c(C)c1-c1ccc([N+](=O)[O-])cc1,-6.22% (inactive),
COC(=O)C1=C(C)N(C)C(=S)NC1c1ccccc1 (stereo not given),7.15% (inactive),
Cc1cccc2c1N(CC(=O)OC(C)C)C(=O)C2=O,,20 nM (active)
OC1CSc2nc3ccccc3n2C1 (stereo not given),16.1% (inactive),
Cn1cnnc1Sc1ccc(S(C)(=O)=O)cc1[N+](=O)[O-],8.01% (inactive),
CCOC(=O)c1c(N)nn(C(=O)c2ccccc2)c1-c1ccccc1,6.37% (inactive),
O=C(CCN1C(=O)c2ccccc2C1=O)Nc1cccc(F)c1,6.38% (inactive),
Cc1ccc(C)c(CSc2nc(-c3ccco3)nc3c2c(=O)n(C)c(=O)n3C)c1,2% (inactive),
Cc1ccc(C(=O)O)cc1NC(=O)c1ccc(Cn2nc(C)c(Cl)c2C)o1,-5.73% (inactive),
S=C(NN=C1CCN(Cc2ccccc2)CC1)NC1CCCCC1,-10.8% (inactive),
Clc1ccc(C2=CSC3=Nc4cccc5cccc(c45)N23)cc1,,7940 nM (active)
COc1ccnc(Oc2ccccc2)c1-c1ncn[nH]1,-0.551% (inactive),
Cc1cc(NC(=O)CCC2COc3ccccc3O2)no1 (stereo not given),-3.2% (inactive),
C/C=C(\C)C(=O)NCCN1C2=NC[C@H](Cc3ccc(O)cc3)N2C[C@@H]1Cc1ccc(OC)cc1,5.48% (inactive),
